Compound activity from PubChem.
Rows were chosen to be rich in hits. Some 9.5% of all compounds tested hit in one or more screens of this group.
SARS PLpro yeast = inhibitors of SARS-CoV papain-like protease in yeast. S. cerevisiae expressing SARS-CoV PLpro, growth rescue. Potency, µM (series often up to 32.9 µM), actives largely listed as activators. hit rate 0.19% among 330,000; calls by dose curve; note: nearly all actives have a fitted effect of over 55% in size
Pf growth 96h = P. falciparum growth inhibition at 96 hour, primary screen for plastid delayed-death inhibitors; P. falciparum luciferase reporter growth, 96 h; Potency, µM (doses to about 28.7 µM), usual class: inhibitors; hit rate 6.9% among 320,000; AID 504834
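P. falciparum expressing integrated firefly luciferase, in erythrocytes at 2% hematocrit, 0.05% parasitemia, incubated with compounds 96 h at 37 C, 5% CO2. Growth inhibition read as loss of luminescence; two-generation exposure targets delayed-death apicoplast inhibitors.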
NS1 inh = influenza NS1 inhibition. Potency, µM (series often up to 46.1 µM). hit rate 0.4% among 270,000; calls by dose curve; note: actives are rising curves; nearly all actives have a fitted effect of over 50% in size
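A cell-based growth assay was used: compounds that relieve NS1-induced slow growth of budding yeast raise OD600. Assay medium was yeast nitrogen base with ammonium sulphate and -URA supplement, pH 6.0, with 2% galactose.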
Pf growth 48h = inhibits P. falciparum growth in the first generation, 48 h; P. falciparum luciferase growth in erythrocytes, 48 h; Potency, µM (highest dose often 28.7 µM), usual class: inhibitors; hit rate 5.9% among 310,000; AID 504832
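A one-generation exposure of luciferase-tagged malaria parasites in RPMI 1640/Albumax erythrocyte culture, 37 C and 5% CO2. Inhibition is inferred from decreased luminescence after adding detection reagent.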
RE007 growth inh = less growth of the S. pombe RE007 Vpr strain; S. pombe RE007 Vpr strain, BacTiter-Glo ATP luminescence, 24 h; Potency, µM (series often up to 92.2 µM), usual class: inhibitors; hit rate 0.21% among 360,000; AID 651644; active = well fitted falling curve with a large enough effect; inconclusive = small, poorly fitted or top-dose-only effect; inactive = no such curve, though single readings can be large or run the other way; note: nearly all actives have a fitted effect of over 50% in size
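Fission yeast RE007 carrying one integrated HIV-1 vpr copy, seeded at OD 0.01 in PMG+AL medium with 23 nL pinned compound. Grown 24 h at 30 degrees; viability read by BacTiter-Glo luminescence after 5 min.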
Of the large screens only hits and unclear results are named; the others gave an inactive call. Unless noted, calls come from the whole dose curve; as a rule, active = well fitted inhibition curve with a large enough effect; inconclusive = small, poorly fitted or top-dose-only effect, or another doubt; inactive = no such curve, though single readings can be large or run the other way.

CCOC(=O)c1c(/N=C/c2ccc(OC)cc2O)sc2c1CCN(C)C2	Pf growth 96h 5.2µM, Pf growth 48h 10µM
CCOc1ccc(CN(C)C(=O)[C@H](C)NC(=O)c2ccco2)cc1OC	none
Cc1nnc(SCc2nnc(-c3ccccc3Br)o2)n1-c1ccccc1	Pf growth 96h inconclusive, Pf growth 48h 10µM
COCCNC(=O)/C(C#N)=C/c1c(N2CCN(c3cccc(Cl)c3)CC2)nc2c(C)cccn2c1=O	Pf growth 96h inconclusive, Pf growth 48h 13µM
CC1=C(C(=O)Nc2ccccc2)C(c2cccnc2)n2nc(-c3cccnc3)nc2N1 (stereo unspecified)	none
Cc1ccnc(N/C=C(\C#N)c2nc(-c3cccc(Br)c3)cs2)c1	Pf growth 96h 2.9µM, Pf growth 48h 12µM
OCc1cc(C(O)CNCCCCCCOCCCCc2ccccc2)ccc1O (stereo unspecified)	Pf growth 96h 12µM, Pf growth 48h 13µM
CCCNC(=O)c1ccc(N2CCC3(CC2)CC(c2ccccc2)=NO3)c(NC(=O)c2ccccc2)c1	Pf growth 96h 5.9µM, Pf growth 48h inconclusive
CCOc1ccc(C2=CSC3=NCCN23)cc1Cl	Pf growth 96h inconclusive, Pf growth 48h inconclusive
Cc1sc(NC(=O)C2C3C=CC(C3)C2C(=O)O)c(C(N)=O)c1-c1ccc(C(C)C)cc1 (stereo unspecified)	none
CC(=O)c1ccc(NC(=O)Cc2ccsc2)cc1	none
CS(=O)(=O)c1cccc(-c2nnc(NC(=O)c3ccc4ncsc4c3)o2)c1	none (no result: SARS PLpro yeast, NS1 inh)
CCC(=O)Nc1c(-c2ccc(C)cc2)nc2ccc(C)cn12	Pf growth 96h 12µM, Pf growth 48h inconclusive
C=CCn1c2ccccc2c2nnc(SCN3C(=O)c4ccccc4C3=O)nc21	none
COc1ccccc1N1CCN(CC(O)COc2cccc3ccccc23)CC1 (stereo unspecified)	Pf growth 96h inconclusive, Pf growth 48h inconclusive
CC1CN(c2nc3c(c(=O)n(Cc4ccc(Cl)cc4)c(=O)n3C)n2C)CC(C)O1 (stereo unspecified)	Pf growth 96h 2.3µM, Pf growth 48h 5.9µM
Cc1cc(NCCCN(C)C)n2c(nc3ccccc32)c1C#N	none
COc1ccccc1C(=O)NCC(=O)N1CCN(S(=O)(=O)c2ccccc2C(F)(F)F)CC1	Pf growth 96h 8.28µM, Pf growth 48h inconclusive (no result: NS1 inh)
NS(=O)(=O)c1ccc(NC(=S)NC(=O)C2CCCC2)cc1	Pf growth 96h 1.9µM
Cc1cccc(OC(C)C(=O)Nc2ccc(S(=O)(=O)N3CCCC3)cc2)c1 (stereo unspecified)	Pf growth 96h 10µM, Pf growth 48h inconclusive
CCOC(=O)c1sc(=S)n(-c2ccc(Cl)cc2)c1SC	Pf growth 96h 0.93µM, Pf growth 48h inconclusive
COc1ccc(CCNC(=O)c2cc3c(=O)n4ccccc4nc3n(C3CCCCC3)c2=N)cc1OC	Pf growth 96h 10µM, Pf growth 48h inconclusive
CCNc1nc(NCC)n2c(SCC(=O)Nc3c(C)cccc3C)nnc2n1	Pf growth 96h inconclusive, Pf growth 48h inconclusive (no result: NS1 inh)
CCN=C1S/C(=C\c2cc(OCC)c(O)cc2Br)C(=O)N1CC	Pf growth 96h 10µM, Pf growth 48h 12µM
CC1CCCCN1S(=O)(=O)c1ccc(NC(=O)c2cccc(-n3cnnn3)c2)cc1 (stereo unspecified)	Pf growth 96h inconclusive, Pf growth 48h 9.28µM
C/C(=N\NC(=O)c1cccs1)C(C)(C)C	none
CCn1c(SCC(=O)N2CCOCC2)nnc1-c1cccs1	Pf growth 96h 12µM
Nc1ccn([C@@H]2O[C@H](C(=O)N[C@H](CO)Cc3ccccc3)[C@@H](O)[C@H]2O)c(=O)n1	none (no result: SARS PLpro yeast, Pf growth 96h, NS1 inh, Pf growth 48h)
COc1ccc(NC2CCCN(C(=O)c3ccccc3C(F)(F)F)C2)cc1 (stereo unspecified)	none
O=C(CSc1ccc([N+](=O)[O-])cn1)Nc1nccs1	SARS PLpro yeast inconclusive, Pf growth 96h inconclusive, Pf growth 48h inconclusive
CCCCCCCC(=O)Nc1cc(C(=O)NCCC)ccc1N1CCC2(CC1)CC(c1ccccc1)=NO2	Pf growth 96h 7.4µM, Pf growth 48h inconclusive
O=C(COc1coc(CN2CCc3ccccc3C2)cc1=O)Nc1ccc(Cl)cc1	Pf growth 48h inconclusive (no result: NS1 inh)
Cc1oc2c(CN3CCC(C)CC3)c(O)ccc2c(=O)c1-c1ccccc1	Pf growth 96h 4.1µM, Pf growth 48h 2.9µM
CCOc1[nH]n(-c2ccccc2)c(=O)c1C=Nc1ccc(C)cc1	none (no result: NS1 inh)
Cc1cc2c(N=O)c(NO)ccc2[nH]1	Pf growth 48h 3.7µM
O=C(CN(C1CCCCC1)C1CCCCC1)N1CCc2ccccc2C1	Pf growth 96h 13µM (no result: Pf growth 48h)
O=C(NC1CCN(Cc2ccccc2)CC1)c1ccccc1OCc1ccccc1	Pf growth 96h 9.3µM, Pf growth 48h inconclusive
Cc1ccnc(NS(=O)(=O)c2cc(C(F)(F)F)ccc2Cl)c1	Pf growth 96h inconclusive (no result: RE007 growth inh)
CC(C)N1CCc2c(sc(NC(=O)Cc3ccccc3)c2C(N)=O)C1	Pf growth 96h inconclusive, Pf growth 48h inconclusive
O=C(NCCc1ccc(Cl)cc1)C1CCN(C(=O)c2ccc(F)cc2)CC1	none
CCOc1ccc2[nH]c(=O)c(CN(CCO)C(c3nnnn3C3CCCCC3)C(C)C)cc2c1 (stereo unspecified)	Pf growth 48h 3.29µM
Cc1c(C(=O)N(Cc2ccncc2)CC2CCCO2)oc2c(F)cccc12 (stereo unspecified)	Pf growth 96h 10µM
O=C(CN(C1CCCCC1)S(=O)(=O)c1ccccc1)N1CCCC1	none
O=S(=O)(c1ccc(Br)cc1Cl)N1CCN(CCO)CC1	none (no result: NS1 inh)
CN1CCc2c(sc(/N=C/c3c[nH]c4ccccc34)c2C(N)=O)C1	Pf growth 96h 3.7µM, Pf growth 48h 4.1µM
CSC1=NCCN1CCOc1ccccc1	Pf growth 96h inconclusive (no result: NS1 inh)
Nc1ccc(C(=O)C(=O)c2ccccc2)cc1	none (no result: SARS PLpro yeast, Pf growth 96h, NS1 inh, Pf growth 48h)
O=C(c1ccc(CSc2nc3ccncc3[nH]2)cc1)N1CCCCC1	Pf growth 96h 12µM
Cc1ccccc1N1C(=O)CC(N(O)c2ccccc2)C1=O (stereo unspecified)	NS1 inh inconclusive
